# Test results as given in article PMC11062922 (Nature Chemical Biology, 2023).
# Like-named read-outs stand apart in the source and are kept apart here.
# Key:
# ABL1 = test system: ABL1; set-up: species or system human, MV4-11 + K-562 + COLO205 + SK-N-BE2 + OVCAR-8; settings: read-out: apparent Kd, n = 1
# ABL2 = test system: ABL2; set-up: species or system human, MV4-11 + K-562 + COLO205 + SK-N-BE2 + OVCAR-8; settings: read-out: apparent Kd, n = 1
# LCK = test system: LCK; set-up: species or system human, MV4-11 + K-562 + COLO205 + SK-N-BE2 + OVCAR-8; settings: read-out: apparent Kd, n = 1
# PTK6 = test system: PTK6; set-up: species or system human, MV4-11 + K-562 + COLO205 + SK-N-BE2 + OVCAR-8; settings: read-out: apparent Kd, n = 1
# RIPK2 = test system: RIPK2; set-up: species or system human, MV4-11 + K-562 + COLO205 + SK-N-BE2 + OVCAR-8; settings: read-out: apparent Kd, n = 1
# FYN = test system: FYN; set-up: species or system human, MV4-11 + K-562 + COLO205 + SK-N-BE2 + OVCAR-8; settings: read-out: apparent Kd, n = 1
# GAK = test system: GAK; set-up: species or system human, MV4-11 + K-562 + COLO205 + SK-N-BE2 + OVCAR-8; settings: read-out: apparent Kd, n = 1
# HCK = test system: HCK; set-up: species or system human, MV4-11 + K-562 + COLO205 + SK-N-BE2 + OVCAR-8; settings: read-out: apparent Kd, compound concentrations: 100 nM and 1000 nM (sheet 'Samples'), n = 1
# RIPK3 = test system: RIPK3; set-up: species or system human, MV4-11 + K-562 + COLO205 + SK-N-BE2 + OVCAR-8; settings: read-out: apparent Kd, n = 1
# YES1 = test system: YES1; set-up: species or system human, MV4-11 + K-562 + COLO205 + SK-N-BE2 + OVCAR-8; settings: read-out: apparent Kd, n = 1
# BCR = test system: BCR; set-up: species or system human, MV4-11 + K-562 + COLO205 + SK-N-BE2 + OVCAR-8; settings: read-out: apparent Kd, n = 1
# RET = test system: RET; set-up: species or system human, MV4-11 + K-562 + COLO205 + SK-N-BE2 + OVCAR-8; settings: read-out: apparent Kd, n = 1
# TNK1 = test system: TNK1; set-up: species or system human, MV4-11 + K-562 + COLO205 + SK-N-BE2 + OVCAR-8; settings: read-out: apparent Kd, n = 1
# CLK1 = test system: CLK1; set-up: species or system human, MV4-11 + K-562 + COLO205 + SK-N-BE2 + OVCAR-8; settings: read-out: apparent Kd; compound concentrations:100 nM and 1000 nM (sheet 'Samples'); n = 1
# CLK4 = test system: CLK4; set-up: species or system human, MV4-11 + K-562 + COLO205 + SK-N-BE2 + OVCAR-8; settings: read-out: apparent Kd; compound concentrations:100 nM and 1000 nM (sheet 'Samples'); n = 1
# Q6ZSR9 = Q6ZSR9 (human, UniProt Q6ZSR9); set-up: species or system MV4-11 + K-562 + COLO205 + SK-N-BE2 + OVCAR-8; settings: read-out: apparent Kd; compound concentrations:100 nM and 1000 nM (sheet 'Samples'); n = 1
# CSNK2A1;CSNK2A3 = test system: CSNK2A1;CSNK2A3; set-up: species or system human, MV4-11 + K-562 + COLO205 + SK-N-BE2 + OVCAR-8; settings: read-out: apparent Kd; compound concentrations:100 nM and 1000 nM (sheet 'Samples'); n = 1
# CSNK2A2 = test system: CSNK2A2; set-up: species or system human, MV4-11 + K-562 + COLO205 + SK-N-BE2 + OVCAR-8; settings: read-out: apparent Kd; compound concentrations:100 nM and 1000 nM (sheet 'Samples'); n = 1
# [1] = compound concentrations:100 nM and 1000 nM (sheet 'Samples')
# Q6ZSR9, sequence (Q6ZSR9 whole entry, looked up): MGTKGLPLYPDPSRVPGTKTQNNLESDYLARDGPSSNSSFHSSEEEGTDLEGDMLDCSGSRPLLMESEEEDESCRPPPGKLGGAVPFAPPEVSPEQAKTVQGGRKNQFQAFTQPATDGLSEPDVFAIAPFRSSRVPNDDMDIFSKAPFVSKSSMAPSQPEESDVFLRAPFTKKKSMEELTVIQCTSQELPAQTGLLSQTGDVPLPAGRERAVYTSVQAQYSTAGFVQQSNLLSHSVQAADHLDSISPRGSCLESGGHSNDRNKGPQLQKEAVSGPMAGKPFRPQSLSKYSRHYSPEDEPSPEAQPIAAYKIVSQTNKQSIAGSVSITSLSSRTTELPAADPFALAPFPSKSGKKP
structure (smiles),measurement,setting,value
Cn1cc(-c2cnc(N)c3c(-c4ccc5c(c4)CCN5C(=O)Cc4ccccc4)csc23)cn1 [GSK2593074A],potency estimated from few doses,ABL1; [1],563 nM
same,potency estimated from few doses,ABL2; [1],641 nM
same,potency estimated from few doses,LCK; [1],554 nM
same,potency estimated from few doses,PTK6; [1],1340 nM
same,potency estimated from few doses,RIPK2; [1],120 nM
CN1CCN(Cc2ccc(-c3ccc4c(Nc5ccc(Oc6ccccn6)cc5)ccnc4c3)o2)CC1 [GW567140X],potency estimated from few doses,"ABL1; compound concentrations: 100 nM and 1000 nM (sheet 'Samples'), CATDS: 9.3195013096343204E-2",147 nM
same,potency estimated from few doses,"FYN; compound concentrations: 100 nM and 1000 nM (sheet 'Samples'), CATDS: 4.4615082678796297E-2",675 nM
same,potency estimated from few doses,"GAK; compound concentrations: 100 nM and 1000 nM (sheet 'Samples'), CATDS: 3.56871929379163E-2",1320 nM
same,potency estimated from few doses,HCK; CATDS: 0.15093661180131901,68.5 nM
same,potency estimated from few doses,"LCK; compound concentrations: 100 nM and 1000 nM (sheet 'Samples'), CATDS: 4.8128660017474401E-2",557 nM
same,potency estimated from few doses,"PTK6; compound concentrations: 100 nM and 1000 nM (sheet 'Samples'), CATDS: 6.5275116077435802E-2",284 nM
same,potency estimated from few doses,"RIPK2; compound concentrations: 100 nM and 1000 nM (sheet 'Samples'), CATDS: 0.141504972954966",75.4 nM
same,potency estimated from few doses,"RIPK3; compound concentrations: 100 nM and 1000 nM (sheet 'Samples'), CATDS: 4.8755783013644902E-2",540 nM
same,potency estimated from few doses,"YES1; compound concentrations: 100 nM and 1000 nM (sheet 'Samples'), CATDS: 6.0479326827192301E-2",332 nM
CC(C)c1nc(-c2cccc(NS(=O)(=O)c3c(F)cccc3F)c2)c(-c2ccnc(Nc3ccc(N4CCOCC4)nc3)n2)s1.Cl [GSK1723980B],potency estimated from few doses,"ABL1; compound concentrations: 100 nM and 1000 nM (sheet 'Samples'), CATDS: 2.44032415333994E-2",301 nM
same,potency estimated from few doses,"ABL2; compound concentrations: 100 nM and 1000 nM (sheet 'Samples'), CATDS: 5.9392404533495001E-2",61.3 nM
same,potency estimated from few doses,"BCR; compound concentrations: 100 nM and 1000 nM (sheet 'Samples'), CATDS: 2.01356126413582E-2",494 nM
same,potency estimated from few doses,"FYN; compound concentrations: 100 nM and 1000 nM (sheet 'Samples'), CATDS: 2.5454703773251201E-2",273 nM
same,potency estimated from few doses,"GAK; compound concentrations: 100 nM and 1000 nM (sheet 'Samples'), CATDS: 7.7994003352353694E-2",41.9 nM
same,potency estimated from few doses,HCK; CATDS: 2.2853369268103E-2,353 nM
same,potency estimated from few doses,"LCK; compound concentrations: 100 nM and 1000 nM (sheet 'Samples'), CATDS: 3.2406283014168501E-2",166 nM
same,potency estimated from few doses,"RET; compound concentrations: 100 nM and 1000 nM (sheet 'Samples'), CATDS: 3.0852467961072601E-2",183 nM
same,potency estimated from few doses,"RIPK2; compound concentrations: 100 nM and 1000 nM (sheet 'Samples'), CATDS: 1.9945459179113199E-2",508 nM
same,potency estimated from few doses,"RIPK3; compound concentrations: 100 nM and 1000 nM (sheet 'Samples'), CATDS: 1.9089551984729902E-2",580 nM
same,potency estimated from few doses,"TNK1; compound concentrations: 100 nM and 1000 nM (sheet 'Samples'), CATDS: 4.2309935228441099E-2",104 nM
same,potency estimated from few doses,"YES1; compound concentrations: 100 nM and 1000 nM (sheet 'Samples'), CATDS: 2.9075172405301501E-2",206 nM
Cl.Cn1c(=O)c(Cc2ccc(F)cc2F)cc2cnc(NC3CCOCC3)nc21 [RO3308757-001],potency estimated from few doses,ABL1; [1],1760 nM
same,potency estimated from few doses,ABL2; [1],513 nM
same,potency estimated from few doses,BCR; [1],477 nM
same,potency estimated from few doses,CLK1,779 nM
same,potency estimated from few doses,CLK4,1110 nM
same,potency estimated from few doses,GAK; [1],434 nM
same,potency estimated from few doses,LCK; [1],1220 nM
same,potency estimated from few doses,Q6ZSR9,1840 nM
same,potency estimated from few doses,RET; [1],877 nM
same,potency estimated from few doses,TNK1; [1],177 nM
same,potency estimated from few doses,YES1; [1],805 nM
Fc1ccc(-c2c(-c3ccncc3)[nH]c3nccnc23)cc1 [RO1155697-000],potency estimated from few doses,RIPK2; [1],828 nM
N#Cc1cnc2cc(-c3cnc(CNCCN4CCOCC4)s3)ccc2c1Nc1ccc(Oc2ccccc2)cc1 [GW664114X],potency estimated from few doses,"ABL1; compound concentrations: 100 nM and 1000 nM (sheet 'Samples'), CATDS: 4.8325821133258902E-2",1130 nM
same,potency estimated from few doses,"FYN; compound concentrations: 100 nM and 1000 nM (sheet 'Samples'), CATDS: 5.3110051753070202E-2",831 nM
same,potency estimated from few doses,HCK; CATDS: 0.211931822213385,69.1 nM
same,potency estimated from few doses,"LCK; compound concentrations: 100 nM and 1000 nM (sheet 'Samples'), CATDS: 5.7694634687651798E-2",657 nM
same,potency estimated from few doses,"YES1; compound concentrations: 100 nM and 1000 nM (sheet 'Samples'), CATDS: 7.4593421105350805E-2",361 nM
CC(C)c1nc(-c2ccc(F)c(NS(=O)(=O)c3c(F)cccc3F)c2)c(-c2ccnc(Nc3ccc(N4CCOCC4)nc3)n2)s1 [GSK1804250A],potency estimated from few doses,ABL1; [1],970 nM
same,potency estimated from few doses,ABL2; [1],126 nM
same,potency estimated from few doses,BCR; [1],954 nM
same,potency estimated from few doses,FYN; [1],944 nM
same,potency estimated from few doses,GAK; [1],600 nM
same,potency estimated from few doses,LCK; [1],342 nM
same,potency estimated from few doses,RIPK3; [1],2130 nM
same,potency estimated from few doses,TNK1; [1],328 nM
same,potency estimated from few doses,YES1; [1],679 nM
COc1cc2ncn(-c3cc(OCc4cccs4)c(C(N)=O)s3)c2cc1OC [GSK312948A],potency estimated from few doses,Q6ZSR9,2250 nM
Nc1nc(N)c2nc(-c3ccccc3)[nH]c2n1 [SKF-12778],potency estimated from few doses,CLK1,1150 nM
same,potency estimated from few doses,CSNK2A1;CSNK2A3,1350 nM
same,potency estimated from few doses,CSNK2A2,1100 nM
same,potency estimated from few doses,PTK6; [1],1150 nM
same,potency estimated from few doses,YES1; [1],1040 nM
N#Cc1cccc(Nc2nccc(-c3cnn4ncccc34)n2)c1 [GW778894X],potency estimated from few doses,CLK1,3.93 nM
same,potency estimated from few doses,CLK4,0.363 nM
same,potency estimated from few doses,CSNK2A1;CSNK2A3,603 nM
same,potency estimated from few doses,CSNK2A2,601 nM
